Data reported in PubChem BioAssay AID2685 (National Center for Advancing Translational Sciences (NCATS), 2010).
Among all 320,000 compounds or so, about 2,100 (0.66%) were called active. Not shown: some 53% with an inconclusive outcome. The sample holds actives, similar compounds and a random draw of the others, so the mix is not that of the screen. The call rests on the fitted dose curve; in most records, active means well fitted inhibition curve with a large enough effect in the signal ratio, with a control signal flat (not every such curve was filed as active); inconclusive means small, poorly fitted or top-dose-only effect, or effect the other way, or a change in a side signal; inactive means flat fitted curve, though single readings scatter; the % refers to the signal ratio.

Test: qHTS Assay for Lipid Storage Modulators in Drosophila S3 Cells;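 on cell number change: cells counted by Cell Tracker Red CMTPX staining in the red channel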; on lipid storage change, negative = inhibition: on the % scale 0 is the no-effect control and ±100 the full control effect
Settings: BODIPY lipid droplet fluorescence, 18-24 h, cells fed with added oleic acid; cell number change: measured here: cell count max response; series mostly up to 46.1 µM
Summary of the method: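 Laser-scanning cytometry quantifies lipid droplet accumulation (500–530 nm total intensity; droplet/cell object ratio) in oleic acid-fed (400 uM added) Drosophila S3 cells treated with a concentration series. 20 uM Triacsin C defined 100% inhibition.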
Potency means the concentration at half of the fitted maximal effect.

Question: For `COc1ccc(C(C)=O)cc1COc1ccc(F)cc1`, which cell number change is on record?
Answer: The cell number change was -1.38%.

Question: What about the lipid storage change, negative = inhibition of the same compound?
Answer: The lipid storage change, negative = inhibition was 21.6% [at 9.22 µM] (inactive).

Question: Which results are given for `NS(=O)(=O)c1ccc(CNc2ncnc3sccc23)cc1`?
Answer: Potency: inactive; cell number change: -15.1%

Question: Which Potency does the source give for `O=C1C(Cc2ccc(O)cc2)NC(=S)N1C1CCCCC1` (centres undefined) here?
Answer: The Potency was “inactive”.

Question: What about the cell number change of the same compound?
Answer: The cell number change was 9.32%.

Question: With `O=C(Nc1cccc(C(=O)Nc2cccc(Br)c2)c1)c1ccccc1` as the compound, how does the Potency read?
Answer: Its Potency is 5.8 µM (active).

Question: And the cell number change?
Answer: The cell number change was 0.351%.

Question: With `CCCn1c(NC(=O)c2ccco2)nc2ccccc21` as the compound, how does the Potency read?
Answer: The Potency was “inactive”.

Question: What about the cell number change of the same compound?
Answer: The cell number change was -15.8%.

Question: Which results are given for `CCCCN1C(=O)/C(=C/C=C2/CC(C)(C)CN2C)SC1=S`?
Answer: Potency: 9.2 µM (active); cell number change: 0.528%

Question: For `CC(=O)c1cccc(NC(=O)C2=CC(c3cccs3)=NS(=O)(=O)N2C)c1`, which Potency is on record?
Answer: Its Potency is “inactive”.

Question: For `Cn1c(=O)c2sccc2n2c(CCCC(=O)NCc3ccco3)nnc12`, which Potency is on record?
Answer: The Potency was “inactive”.

Question: What about the cell number change of the same compound?
Answer: The cell number change was -10.3%.

Question: What does the source list for `CCN1C(=O)[C@@H]2[C@@H](c3ccc(-c4ccccc4)cc3)N3CCCC[C@@]3(C(=O)OC)[C@@H]2C1=O`?
Answer: Potency: inactive; cell number change: 15.8%

Question: For `COC(=O)CCC(=O)NN1C(=O)c2ccccc2C1=O`, which Potency is on record?
Answer: Its Potency is “inactive”.

Question: And the cell number change?
Answer: Its cell number change is 9.79%.

Question: What does the source list for `CC(C)N1CCc2c(sc(NC(=O)c3ccc(S(=O)(=O)N4CCOCC4)cc3)c2C(N)=O)C1`?
Answer: Potency: inactive; cell number change: 0.268%

Question: What does the source list for `O=C(NCCCN1CCOCC1)c1sc2cc(Cl)ccc2c1Cl`?
Answer: Potency: inactive; cell number change: 0.814%

Question: With `CCn1c2ccccc2c2cc(NC(=O)CN(C)CC(=O)Nc3ccc(N4CCOCC4)cc3)ccc21` as the compound, how does the cell number change read?
Answer: Its cell number change is -4.9%.

Question: And the lipid storage change, negative = inhibition?
Answer: The lipid storage change, negative = inhibition was -0.511% [at 9.22 µM] (inactive).

Question: What does the source list for `CCn1cc(C2=NOC(C(=O)Nc3ccc4c(c3)OCO4)C2)c(C)n1` (centres undefined)?
Answer: Potency: 7.31 µM (active); cell number change: -25.4%

Question: For `Cc1cc(-c2ccco2)n(CC(=O)O)n1`, which Potency is on record?
Answer: The Potency was “inactive”.

Question: And the cell number change?
Answer: The cell number change was -13.3%.

Question: For `O=[N+]([O-])c1ccc(N2CCOCC2)cc1NCCCO`, which Potency is on record?
Answer: Its Potency is “inactive”.

Question: What about the cell number change of the same compound?
Answer: The cell number change was 7.85%.

Question: Which Potency does the source give for `CC(C)[C@H](NS(=O)(=O)c1ccc(Cl)cc1)C(=O)OCC(=O)c1c(N)n(C)c(=O)n(C)c1=O` here?
Answer: The Potency was 29.1 µM (active).

Question: What about the cell number change of the same compound?
Answer: The cell number change was -5.89%.

Question: What does the source list for `CCc1ccc(NC(=O)C/C(C)=N/NC(=O)OCc2ccc(OC)cc2)cc1`?
Answer: Potency: inactive; cell number change: 1.96%

Question: With `Cc1onc(-c2ccccc2)c1C(=O)Nc1ccncc1` as the compound, how does the Potency read?
Answer: The Potency was “inactive”.

Question: And the cell number change?
Answer: The cell number change was 12.5%.

Question: For `CCCCCCCC(=O)N/N=C/c1ccc([N+](=O)[O-])o1`, which Potency is on record?
Answer: Its Potency is “inactive”.

Question: What about the cell number change of the same compound?
Answer: Its cell number change is -5.79%.

Question: Which Potency does the source give for `O=C(Cc1cccs1)NCCn1ccc2ccccc21` here?
Answer: The Potency was “inactive”.

Question: With `O=C(OC(C(=O)Nc1ccc(Cl)cc1C(F)(F)F)c1ccccc1)C1=COCCO1` (centres undefined) as the compound, how does the Potency read?
Answer: Its Potency is “inactive”.

Question: What about the cell number change of the same compound?
Answer: Its cell number change is -1.65%.

Question: With `CCN1CCN(CC(=O)Nc2ccc(N(C)C)cc2)CC1` as the compound, how does the Potency read?
Answer: Its Potency is “inactive”.

Question: And the cell number change?
Answer: Its cell number change is 14.8%.

Question: What does the source list for `CCOC(=O)c1c(NC(=O)c2ccc(S(=O)(=O)N3CCOCC3)cc2)sc2c1CCN(C(C)C)C2`?
Answer: Potency: inactive; cell number change: 6.84%

Question: Which results are given for `CCOCCCNc1c2c(nc3cc(-c4ccc(F)cc4)nn13)CCC2`?
Answer: Potency: inactive; cell number change: 9.58%

Question: Which Potency does the source give for `COC(=O)C1=NN(C(C)(C)CC(C)=O)C2C(=O)N(C3CCCCC3)C(=O)C12` (centres undefined) here?
Answer: The Potency was “inactive”.

Question: And the cell number change?
Answer: Its cell number change is -0.806%.

Question: With `CCOC(=O)c1cnc(NCc2ccccc2)nc1C` as the compound, how does the Potency read?
Answer: The Potency was “inactive”.

Question: What about the cell number change of the same compound?
Answer: The cell number change was -8.98%.

Question: With `Cc1ccc2nc3c(c(Nc4ccccc4)c2c1)CCC3` as the compound, how does the Potency read?
Answer: The Potency was “inactive”.

Question: What does the source list for `O=C(Nc1ccc(C2CCCCC2)cc1)C1CCN(c2ncccn2)CC1`?
Answer: Potency: inactive; cell number change: -8.69%

Question: What does the source list for `CC(=Nc1ccccc1O)c1sc2ccccc2c1O`?
Answer: Potency: 25.9 µM (active); cell number change: -13.3%

Question: For `Cc1ccc(C)c(N(CC(=O)NC2CCCCC2)C(=O)c2csnn2)c1`, which Potency is on record?
Answer: The Potency was “inactive”.

Question: What about the cell number change of the same compound?
Answer: The cell number change was 7.08%.

Question: Which results are given for `CC(=O)Nc1ccc(Nc2nc(C)cc(C)n2)cc1`?
Answer: Potency: inactive; cell number change: 7.77%

Question: What does the source list for `CCOC(=O)N1CCc2c(sc3nc(SC(C)C)n(N)c(=O)c23)C1`?
Answer: Potency: inactive; cell number change: -1.6%

Question: With `O=C(CSc1nnc(Nc2ccccc2F)s1)NC1CCCC1` as the compound, how does the Potency read?
Answer: The Potency was 11.6 µM (active).

Question: And the cell number change?
Answer: The cell number change was -17.4%.

Question: Which Potency does the source give for `NC(=O)C1=C[C@@H](C2CCCCC2)C[C@@H](OCCCCO)O1` here?
Answer: The Potency was “inactive”.

Question: And the cell number change?
Answer: Its cell number change is 1.59%.

Question: Which results are given for `Cc1ccc(-c2nc(NCc3ccco3)n(C(=O)c3ccco3)n2)cc1`?
Answer: Potency: inactive; cell number change: -0.0963%

Question: What does the source list for `COC(=O)[C@@]1(Cc2ccc(OC)cc2)[C@H]2c3cc(C(=O)N4CCCC4)n(CCSCCO)c3C[C@H]2CN1C(=O)c1ccccc1`?
Answer: Potency: inactive; cell number change: 0.624%

Question: Which Potency does the source give for `COC(=O)C(Cc1ccccc1)NC(=O)CNC(=O)c1sc2ccccc2c1Cl` (centres undefined) here?
Answer: The Potency was 1.84 µM (active).

Question: What about the cell number change of the same compound?
Answer: Its cell number change is -4.58%.

Question: With `CSc1cc(C)n(-c2ccc(Cl)cc2)c(=S)c1C(C)=O` as the compound, how does the Potency read?
Answer: The Potency was “inactive”.

Question: And the cell number change?
Answer: The cell number change was 5.69%.

Question: With `CC1CCc2cc(F)ccc2N1C(=O)CSc1nnc2c(n1)[nH]c1ccc(F)cc12` (centres undefined) as the compound, how does the Potency read?
Answer: The Potency was “inactive”.

Question: And the cell number change?
Answer: Its cell number change is -17.4%.

Question: Which Potency does the source give for `NC(=O)c1ccccc1OCc1cccc2ccccc12` here?
Answer: Its Potency is “inactive”.

Question: For `CCNS(=O)(=O)c1ccc(Br)c(OC)c1`, which Potency is on record?
Answer: The Potency was 25.9 µM (active).

Question: And the cell number change?
Answer: Its cell number change is -59.3%.

Question: Which results are given for `CC(=O)c1c(C)nn(C(C)CC(=O)O)c1C` (centres undefined)?
Answer: Potency: inactive; cell number change: -4.59%

Question: For `CC(=O)NC(Cc1ccccc1F)C(=O)NC1CCN(C(=O)NCc2ccccc2)CC1` (centres undefined), which Potency is on record?
Answer: The Potency was 6.51 µM (active).

Question: What about the cell number change of the same compound?
Answer: Its cell number change is -14.1%.
